Unmarked numbers belong to inactive results. Records with an inconclusive call do not appear. Activity calls are given as the source filed them. Unless noted, calls come from the whole dose curve; as a rule, active = well fitted curve in the direction sought with a large enough effect; inconclusive = small, poorly fitted or top-dose-only effect, or another doubt; inactive = no such curve, though single readings can be large; an effect the other way counts as inactive or inconclusive.

The values below come from PubChem BioAssay (NCATS).

In assay [1] the target is Alpha-galactosidase (Coffea arabica) (UniProt Q42656). Briefly: Counterscreen for Glucocerebrosidase Inhibitors: qHTS Assay for Coffee Bean alpha-Galactosidase at pH 4.5 (AID 957).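 Note: series mostly up to about 77 µM; plate controls were enzyme alone for no effect and no enzyme for full effect.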 Put shortly: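 Green coffee bean enzyme (2 nM final) was incubated with compounds (0.7 nM to 77 uM) and 4-methylumbelliferyl alpha-D-galactopyranoside (80 uM final) in 50 mM citric acid, 0.005% Tween-20, pH 4.5, 20 min at room temperature; AC50 from Hill fits.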
Chain of Alpha-galactosidase (Coffea arabica) (Q42656 whole entry, looked up): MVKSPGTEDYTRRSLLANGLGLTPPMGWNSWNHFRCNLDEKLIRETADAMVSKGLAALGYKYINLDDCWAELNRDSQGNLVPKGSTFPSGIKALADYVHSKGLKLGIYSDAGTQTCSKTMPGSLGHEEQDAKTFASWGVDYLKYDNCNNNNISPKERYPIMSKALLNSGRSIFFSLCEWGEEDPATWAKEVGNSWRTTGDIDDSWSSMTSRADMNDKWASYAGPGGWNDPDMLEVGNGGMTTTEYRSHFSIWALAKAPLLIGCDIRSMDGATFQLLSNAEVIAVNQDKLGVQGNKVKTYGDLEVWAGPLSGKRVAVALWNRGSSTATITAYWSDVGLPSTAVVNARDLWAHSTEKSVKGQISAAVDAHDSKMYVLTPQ
Background: The purpose of a counterscreen is to sort out artefacts and off-target activity.

The nature of assay [2]: Validation screen for inhibitors of Lassa infection (AID 463096; calls by dose curve; note: potency is the fitted concentration of half-maximal effect).
Assay [3] in a line: Inducers of the Endoplasmic Reticulum Stress Response (ERSR) in human glioma: Validation (AID 504836). Note: 0% is about no effect. Summed up: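 ERSR induction read as luciferase luminescence (Bright-Glo, 10 min at room temperature) in stably transfected human U87-MG glioma cells exposed to compounds for 16 h, using GRP78 as sensor.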
The nature of assay [4]: qHTS for Inhibitors of the Functional Ribonucleoprotein Complex (vRNP) of Lassa (LASV) Arenavirus: LASV Primary Screen - GLuc reporter signal (AID 1347082; calls by dose curve; tested in HEK293 reporter line; note: series mostly up to about 57 µM; % is set by controls: 0 for no effect and ±100 for the full control effect; nearly all actives have a fitted effect of over 60% in size). (In general: qHTS replaces the single test concentration by a dilution series.)
A short description of assay [5]: qHTS for Inhibitors of the Functional Ribonucleoprotein Complex (vRNP) of Lassa (LASV) Arenavirus: Viability assay - alamar blue signal for LASV Primary Screen (AID 1347083; calls by dose curve; tested in HEK293 reporter line; note: series mostly up to about 57 µM; % is set by controls: 0 for no effect and ±100 for the full control effect; nearly all actives have a fitted effect of over 80% in size).
Assay [6] can be described thus: qHTS for Inhibitors of the Functional Ribonucleoprotein Complex (vRNP) of Lymphocytic Choriomeningitis Arenaviruses (LCMV): Viability assay - alamar blue signal for LCMV Primary Screen (AID 1347085; calls by dose curve; tested in HEK293 reporter line; note: series mostly up to about 57 µM; % is set by controls: 0 for no effect and ±100 for the full control effect; nearly all actives have a fitted effect of over 80% in size).
The target in assay [7] is Nucleoprotein (Lymphocytic choriomeningitis virus (strain Armstrong)) (UniProt P09992). Briefly: qHTS for Inhibitors of the Functional Ribonucleoprotein Complex (vRNP) of Lymphocytic Choriomeningitis Arenaviruses (LCMV): LCMV Primary Screen - GLuc reporter signal (AID 1347086; calls by dose curve; note: series mostly up to about 57 µM; % is set by controls: 0 for no effect and ±100 for the full control effect; nearly all actives have a fitted effect of over 70% in size).
Chain of Nucleoprotein (Lymphocytic choriomeningitis virus (strain Armstrong)) (P09992 whole entry, looked up): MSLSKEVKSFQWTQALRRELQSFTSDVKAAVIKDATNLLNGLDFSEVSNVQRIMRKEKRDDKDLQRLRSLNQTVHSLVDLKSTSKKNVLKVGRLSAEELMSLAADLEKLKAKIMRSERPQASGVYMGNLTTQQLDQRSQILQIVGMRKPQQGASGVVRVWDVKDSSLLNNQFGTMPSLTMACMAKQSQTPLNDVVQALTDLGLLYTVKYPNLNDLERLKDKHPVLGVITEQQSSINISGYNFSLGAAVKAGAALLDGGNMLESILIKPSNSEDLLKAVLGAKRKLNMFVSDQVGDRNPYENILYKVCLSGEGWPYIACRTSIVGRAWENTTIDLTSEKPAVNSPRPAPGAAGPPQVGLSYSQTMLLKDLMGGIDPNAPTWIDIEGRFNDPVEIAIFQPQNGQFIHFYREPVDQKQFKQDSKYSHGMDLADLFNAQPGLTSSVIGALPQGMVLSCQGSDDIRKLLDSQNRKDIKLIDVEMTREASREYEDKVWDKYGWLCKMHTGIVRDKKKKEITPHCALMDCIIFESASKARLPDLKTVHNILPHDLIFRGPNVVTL
Assay [8] has as its target Nuclear receptor ROR-gamma (Homo sapiens) (UniProt P51449). Briefly: qHTS assay for small molecule antagonists of the retinoid-related orphan receptor gamma (ROR-gamma) signaling pathway (AID 651802). Note: series mostly up to about 92 µM; % is set by controls: 0 for no effect and ±100 for the full control effect; nearly all actives have a fitted effect of over 60% in size. Put shortly:
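CHO cells carrying TET-inducible ROR-gamma and an ROR response element–luciferase reporter were exposed to compound, then induced with doxycycline. After 16hr at 37C, luminescence was read; lower signal indicates antagonism.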

The target in assay [9] is Arylsulfatase A (Homo sapiens) (UniProt P15289). Briefly: qHTS screen for enhancers of Arylsulfatase A (ASA1): LOPAC Validation Assay (AID 720538). Note: 0% is about no effect. Put shortly:
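Enhancer assay in patient-derived MLD fibroblasts carrying ASA-I179S: 48 h compound exposure at 37 C, then 14 h room-temperature pNCS turnover (0.5 mM final) in lysis buffer. Read by fluorescence at 525/598 nm after NaOH stop.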

A short description of assay [10]: qHTS Assay for Identifying Gametocytocidal Compounds (AID 743244).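 Note: % is set by controls: 0 for no effect and ±100 for the full control effect; actives lower the fluorescent signal which means gametocytes are killed.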 The following applies: P. falciparum 3D7 stage III-V gametocytes, alamarBlue, 72 h; max response: stronger effect = lower value. Put shortly:
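Late gametocytes (III–V), P. falciparum 3D7; 72 h drug, then 24 h alamarBlue; resazurin reduction read by fluorescence.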

Assay [11] has as its target Alpha-galactosidase (Coffea arabica) (UniProt Q42656). Briefly: Counterscreen for Glucocerebrosidase Inhibitors: qHTS Assay for Coffee Bean alpha-Galactosidase at pH 5.9 (AID 998).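 Note: plate controls were uninhibited enzyme for no effect and no-enzyme basal signal for full effect.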 Put shortly: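 Compounds were titrated from 0.7 nM to 77 uM against green coffee bean alpha-galactosidase (2 nM) using 80 uM fluorogenic 4-methylumbelliferyl substrate. After 20 min at room temperature, reactions were stopped at pH 10 and read by fluorescence.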

The target of assay [12] is Cytochrome P450 3A4 (Homo sapiens) (UniProt P08684). Briefly: qHTS Assay for Inhibitors and Substrates of Cytochrome P450 3A4 (AID 884). Note: series mostly up to about 57 µM; % is set by controls: 0 for no effect and ±100 for the full control effect; nearly all actives have a fitted effect of over 50% in size. Summed up:
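20 nM human CYP3A4 with 25 uM Luciferin-PPXE (at KM) in 200 mM KPO4, preincubated 10 min with compound; NADPH regeneration started a 60 min RT reaction. Luciferin detected by luminescence, normalized to 57 uM ketoconazole as full inhibition.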

The target in assay [13] is Ubiquitin carboxyl-terminal hydrolase 1 (Homo sapiens) (UniProt O94782). Briefly: Inhibitors of USP1/UAF1: Pilot qHTS (AID 504865).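 Note: rhodamine fluorescence freed from ubiquitin-rhodamine substrate followed over time; top concentration of the series differs between compounds; % is set by controls: 0 for no effect and ±100 for the full control effect; nearly all actives have a fitted effect of over 35% in size.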 Summed up:
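Deubiquitinase activity followed as kinetic rhodamine fluorescence release from 150 nM Ub-Rho. 1 nM USP1/UAF1 with compound, after 15 min room-temperature preincubation, in HEPES pH 7.8 buffer containing TCEP, EDTA, BSA and Tween-20.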

The target of assay [14] is Voltage-gated inwardly rectifying potassium channel KCNH2 (Homo sapiens) (UniProt Q12809). Briefly: qHTS Assay for Small Molecule Inhibitors of the Human hERG Channel Activity (AID 588834).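 Note: top concentration of the series differs between compounds; % is set by controls: 0 for no effect and ±100 for the full control effect; lower thallium flux fluorescence means stronger hERG block; nearly all actives have a fitted effect of over 50% in size.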 Summed up: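 Kinetic FDSS fluorescence; U2OS + hERG BacMam (~100 virus particles/cell); FluxOR Tl+ flux; ~10 min cpd; AC50 (Hill).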
Chain of Voltage-gated inwardly rectifying potassium channel KCNH2 (Homo sapiens) (Q12809 whole entry, looked up): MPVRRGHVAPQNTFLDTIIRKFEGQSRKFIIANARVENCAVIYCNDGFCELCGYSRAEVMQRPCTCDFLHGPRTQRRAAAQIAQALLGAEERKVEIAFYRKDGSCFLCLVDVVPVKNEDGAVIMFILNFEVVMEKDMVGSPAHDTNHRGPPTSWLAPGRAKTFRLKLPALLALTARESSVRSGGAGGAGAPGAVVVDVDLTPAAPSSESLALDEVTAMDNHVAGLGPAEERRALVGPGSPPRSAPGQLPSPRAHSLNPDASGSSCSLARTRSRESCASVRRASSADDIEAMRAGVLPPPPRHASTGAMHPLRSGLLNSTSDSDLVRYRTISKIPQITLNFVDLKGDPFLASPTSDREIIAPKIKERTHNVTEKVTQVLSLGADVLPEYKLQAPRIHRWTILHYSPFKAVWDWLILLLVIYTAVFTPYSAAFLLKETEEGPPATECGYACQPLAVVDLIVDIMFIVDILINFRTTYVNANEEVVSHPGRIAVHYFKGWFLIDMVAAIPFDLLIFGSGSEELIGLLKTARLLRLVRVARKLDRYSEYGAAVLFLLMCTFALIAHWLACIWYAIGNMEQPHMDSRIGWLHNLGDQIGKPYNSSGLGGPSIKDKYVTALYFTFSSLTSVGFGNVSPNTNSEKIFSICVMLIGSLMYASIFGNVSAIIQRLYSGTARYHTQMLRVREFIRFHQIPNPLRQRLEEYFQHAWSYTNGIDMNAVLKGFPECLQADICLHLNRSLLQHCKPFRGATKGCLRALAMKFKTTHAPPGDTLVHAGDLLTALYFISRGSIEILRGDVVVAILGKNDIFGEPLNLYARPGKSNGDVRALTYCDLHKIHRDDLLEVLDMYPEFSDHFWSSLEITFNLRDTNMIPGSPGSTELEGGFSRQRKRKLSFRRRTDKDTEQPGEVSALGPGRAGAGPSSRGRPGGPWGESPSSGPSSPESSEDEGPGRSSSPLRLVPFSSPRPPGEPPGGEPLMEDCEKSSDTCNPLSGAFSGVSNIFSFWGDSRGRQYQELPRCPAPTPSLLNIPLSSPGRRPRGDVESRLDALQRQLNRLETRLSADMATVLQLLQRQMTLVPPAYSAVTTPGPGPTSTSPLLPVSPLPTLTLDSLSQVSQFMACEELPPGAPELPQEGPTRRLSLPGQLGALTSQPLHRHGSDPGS
In assay [15] the target is Bile acid receptor (Homo sapiens) (UniProt Q96RI1). Briefly: qHTS assay for small molecule agonists of farnesoid X receptor signaling (AID 588527; calls by dose curve;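 note: series mostly up to about 77 µM; 0% = vehicle basal and 100% = reference agonist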). The following applies: HEK293T FXR-UAS-bla, beta-lactamase ratio, 16 h; activation: stronger effect = higher value. Put shortly:
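FXR-UAS-bla HEK293T, 10% dialyzed FBS; cpds up to 92 uM titration, 16 h 37 C; CCF4 dye 2 h RT; fluorescence. Normalized to chenodeoxycholic acid 100 uM (100%) and DMSO (0%); Hill fit gives EC50, efficacy.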

Chain of Cytochrome P450 3A4 (Homo sapiens) (P08684 whole entry, looked up): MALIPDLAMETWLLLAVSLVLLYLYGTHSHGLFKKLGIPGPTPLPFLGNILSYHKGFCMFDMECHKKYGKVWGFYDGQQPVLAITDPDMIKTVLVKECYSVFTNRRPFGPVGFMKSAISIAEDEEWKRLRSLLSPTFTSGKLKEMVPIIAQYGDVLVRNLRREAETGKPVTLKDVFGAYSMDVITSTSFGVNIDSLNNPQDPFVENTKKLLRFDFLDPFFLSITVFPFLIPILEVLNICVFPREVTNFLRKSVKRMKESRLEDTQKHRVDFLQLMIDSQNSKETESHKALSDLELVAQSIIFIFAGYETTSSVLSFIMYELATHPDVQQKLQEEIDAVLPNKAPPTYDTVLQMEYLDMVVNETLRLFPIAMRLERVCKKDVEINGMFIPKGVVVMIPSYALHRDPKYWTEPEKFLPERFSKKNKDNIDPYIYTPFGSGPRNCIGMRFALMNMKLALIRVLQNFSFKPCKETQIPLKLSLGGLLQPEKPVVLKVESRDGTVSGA
Chain of Nuclear receptor ROR-gamma (Homo sapiens) (P51449 whole entry, looked up): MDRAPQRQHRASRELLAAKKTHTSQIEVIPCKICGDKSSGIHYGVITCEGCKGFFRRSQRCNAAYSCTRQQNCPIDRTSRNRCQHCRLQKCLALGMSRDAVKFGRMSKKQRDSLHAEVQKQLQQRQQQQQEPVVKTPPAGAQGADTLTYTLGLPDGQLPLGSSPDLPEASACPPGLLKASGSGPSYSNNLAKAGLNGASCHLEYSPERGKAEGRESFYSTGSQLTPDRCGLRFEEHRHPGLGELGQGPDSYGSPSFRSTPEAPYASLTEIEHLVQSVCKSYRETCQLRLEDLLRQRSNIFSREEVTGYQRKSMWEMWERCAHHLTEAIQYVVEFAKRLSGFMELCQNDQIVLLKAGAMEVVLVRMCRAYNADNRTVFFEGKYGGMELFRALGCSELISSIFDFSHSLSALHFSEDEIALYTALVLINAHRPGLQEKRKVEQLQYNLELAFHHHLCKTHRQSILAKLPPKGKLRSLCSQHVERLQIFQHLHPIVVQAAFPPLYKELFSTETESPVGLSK
Chain of Ubiquitin carboxyl-terminal hydrolase 1 (Homo sapiens) (O94782 whole entry, looked up): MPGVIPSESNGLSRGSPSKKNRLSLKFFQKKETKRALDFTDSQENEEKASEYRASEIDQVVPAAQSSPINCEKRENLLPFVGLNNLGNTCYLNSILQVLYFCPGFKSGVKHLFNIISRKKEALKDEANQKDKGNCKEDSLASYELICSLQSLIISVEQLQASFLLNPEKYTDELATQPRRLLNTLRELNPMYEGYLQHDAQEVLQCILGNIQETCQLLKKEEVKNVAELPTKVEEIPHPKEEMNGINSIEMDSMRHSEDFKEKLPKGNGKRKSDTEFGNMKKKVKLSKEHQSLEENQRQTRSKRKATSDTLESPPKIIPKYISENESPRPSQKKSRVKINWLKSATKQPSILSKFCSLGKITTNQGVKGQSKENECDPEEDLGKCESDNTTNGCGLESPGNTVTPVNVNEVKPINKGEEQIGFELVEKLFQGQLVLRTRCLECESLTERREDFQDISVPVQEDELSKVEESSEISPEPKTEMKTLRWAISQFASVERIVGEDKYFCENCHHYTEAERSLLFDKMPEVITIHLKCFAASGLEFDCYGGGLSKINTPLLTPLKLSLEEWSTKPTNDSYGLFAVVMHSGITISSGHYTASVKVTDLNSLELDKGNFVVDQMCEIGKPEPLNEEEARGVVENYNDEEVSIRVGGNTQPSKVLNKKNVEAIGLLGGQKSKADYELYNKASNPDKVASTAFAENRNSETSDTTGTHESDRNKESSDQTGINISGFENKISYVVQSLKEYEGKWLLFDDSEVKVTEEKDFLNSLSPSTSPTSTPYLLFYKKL
Chain of Arylsulfatase A (Homo sapiens) (P15289 whole entry, looked up): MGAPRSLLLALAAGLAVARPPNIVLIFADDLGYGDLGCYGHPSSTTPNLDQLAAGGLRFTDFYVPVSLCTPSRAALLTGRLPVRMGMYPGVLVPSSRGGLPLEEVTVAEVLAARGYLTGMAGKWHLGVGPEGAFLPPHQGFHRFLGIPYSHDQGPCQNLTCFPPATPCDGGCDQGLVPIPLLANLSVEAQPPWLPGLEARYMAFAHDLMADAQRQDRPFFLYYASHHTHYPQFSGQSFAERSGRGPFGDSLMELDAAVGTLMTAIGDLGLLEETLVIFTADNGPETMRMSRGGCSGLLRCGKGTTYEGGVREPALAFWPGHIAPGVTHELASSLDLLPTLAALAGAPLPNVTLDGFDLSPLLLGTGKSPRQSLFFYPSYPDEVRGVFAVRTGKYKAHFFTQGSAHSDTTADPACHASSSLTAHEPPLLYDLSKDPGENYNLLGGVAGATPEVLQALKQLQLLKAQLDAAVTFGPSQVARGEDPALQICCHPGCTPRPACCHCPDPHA
Chain of Bile acid receptor (Homo sapiens) (Q96RI1 whole entry, looked up): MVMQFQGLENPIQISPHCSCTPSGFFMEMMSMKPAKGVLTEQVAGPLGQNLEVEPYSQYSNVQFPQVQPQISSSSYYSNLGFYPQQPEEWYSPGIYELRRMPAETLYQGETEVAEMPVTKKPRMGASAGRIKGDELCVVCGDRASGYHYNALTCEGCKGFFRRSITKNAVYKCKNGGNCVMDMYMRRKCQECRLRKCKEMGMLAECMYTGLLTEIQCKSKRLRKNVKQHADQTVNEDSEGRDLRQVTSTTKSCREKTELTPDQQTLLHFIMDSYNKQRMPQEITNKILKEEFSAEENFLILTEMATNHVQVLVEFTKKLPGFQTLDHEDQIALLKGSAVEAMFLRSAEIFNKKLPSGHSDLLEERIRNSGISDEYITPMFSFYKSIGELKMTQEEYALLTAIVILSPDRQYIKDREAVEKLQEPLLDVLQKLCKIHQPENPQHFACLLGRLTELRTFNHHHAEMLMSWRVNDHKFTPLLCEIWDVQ

With `COc1ccccc1N1CCN(CCN(C(=O)c2ccc(F)cc2)c2ccccn2)CC1`, the result in assay [1] and in [3] was inactive. The Potency result in [2], in assay [4], in assay [5], in [6] and in assay [7] was “inactive” each time.

With `COC(=O)[C@H](NC(=O)c1cc(-c2ccccc2)nc2ccccc12)c1ccccc1`, the call in assay [1] and in [3] was inactive. In addition, the Potency result in assay [2], in assay [4], in assay [5], in assay [6] and in [7] was “inactive” each time.

Consider `CC(C)NC[C@H](O)COc1ccc(CC(N)=O)cc1`, for which the result in assay [1] and in assay [3] was inactive. The Potency entry in assay [2], in assay [4], in assay [5], in assay [6] and in [7] was “inactive” in each case.

Regarding `CN1CCC[C@H]1c1cccnc1`, the Potency entry in [2], in [8], in assay [9], in assay [4], in assay [5] and in assay [6] was “inactive” each time. The Potency result in assay [7] is “inactive”. In addition, the outcome in assay [3] was inactive. Further, the max response in assay [10] is 8.91%.

As for `CCCN(CC1CC1)c1nc(C)nc(Nc2c(Cl)cc(Cl)cc2Cl)c1Cl`, the outcome in assay [1] and in [3] was inactive. The Potency entry in assay [2], in assay [4], in assay [5], in [6] and in assay [7] was “inactive” in each case.

Regarding `CC1(C)CCC=[N+]1[O-]`, the compound was called inactive in [1], in assay [11] and in assay [3]. Moreover, the Potency entry in [2], in assay [4], in assay [5], in [6] and in assay [7] was “inactive” in each case.

In the case of `C=CCN1CCc2cc(O)c(O)cc2C(c2ccccc2)C1` (configuration not stated), the Potency entry in assay [2], in [4], in assay [5], in assay [6] and in assay [7] was “inactive” each time. For the same compound, the compound was called inactive in assay [3].

`O=C(O)c1ccccc1Nc1cccc(OCc2ccc3ccccc3n2)c1`: the outcome in assay [1] and in assay [3] was inactive. Besides, the Potency entry in assay [2], in assay [4], in assay [5], in assay [6] and in [7] was “inactive” in each case.

Consider `CN(C)c1nc(N)c(C(=O)N=C(N)N)nc1Cl`, for which the outcome in [1], in [11] and in assay [3] was inactive. Also, the Potency entry in assay [2], in [4], in [5], in assay [6] and in [7] was “inactive” throughout.

Consider `OC[C@H]1O[C@@H](n2cnc3cncnc32)[C@H](O)[C@@H]1O`, for which the Potency entry in [12], in assay [2], in assay [4], in assay [5], in assay [6] and in assay [7] was “inactive” each time. Moreover, in [3], the result was inactive.

Consider `O=C(O)c1cc(=O)c2c(Cl)cc(Cl)cc2[nH]1`, for which the result in assay [1], in [11] and in assay [3] was inactive. Moreover, the Potency entry in assay [2], in assay [4], in assay [5], in assay [6] and in assay [7] was “inactive” each time.

Consider `NS(=O)(=O)c1cccc2c1c([N+](=O)[O-])cc1nc(O)c(O)nc12`, for which the call in assay [1], in [11] and in assay [3] was inactive. The Potency result in assay [2], in assay [4], in assay [5], in [6] and in assay [7] was “inactive” in each case.

Consider `O=C(O)C1CCNCC1`, for which the compound was classed as inactive in assay [1] and in assay [3]. In addition, the Potency entry in [2], in assay [4], in assay [5], in [6] and in [7] was “inactive” throughout.

`Cc1nc(N=Nc2ccc(S(=O)(=O)O)cc2S(=O)(=O)O)c(COP(=O)(O)O)c(C=O)c1O`: the result in assay [1] and in assay [3] was inactive. In addition, the Potency result in [2], in assay [4], in assay [5], in assay [6] and in [7] was “inactive” throughout.

In the case of `NC(CCCP(=O)(O)O)C(=O)O` (configuration not stated), the Potency result in assay [2], in assay [13], in assay [4], in assay [5], in assay [6] and in assay [7] was “inactive” in each case. The compound was classed as inactive in assay [3].

With `[Li+]`, the result in assay [1], in assay [11] and in assay [3] was inactive. The Potency result in assay [2], in [4], in assay [5], in assay [6] and in [7] was “inactive” throughout.

Turning to `N=C(N)c1ccccc1`, the compound was called inactive in [1] and in assay [3]. Besides, the Potency result in assay [2], in assay [14], in assay [4], in assay [5], in assay [6] and in assay [7] was “inactive” in each case.

With `NC(N)=NC(N)=Nc1ccccc1`, the compound was called inactive in assay [1] and in [3]. Moreover, the Potency result in [2], in [4], in assay [5], in [6] and in assay [7] was “inactive” throughout.

In the case of `O=c1[nH]c2ccccc2c2ccccc12`, the result in assay [1] and in assay [3] was inactive. Further, the Potency result in assay [2], in assay [4], in assay [5], in [6] and in assay [7] was “inactive” in each case.

As to `CCCc1c(-c2ccc(O)cc2)nn(-c2ccc(O)cc2)c1-c1ccc(O)cc1`, the call in assay [1], in [11] and in [3] was inactive. Further, the Potency in assay [2] is 2000 nM (active). In assay [15], the activation is 1.37%. In addition, the Potency entry in [4], in assay [5], in assay [6] and in assay [7] was “inactive” throughout.

With `CC(C)(CO)Cc1cc(C(C)(C)C)c(O)c(C(C)(C)C)c1`, the call in [1], in assay [11] and in assay [3] was inactive. In addition, the Potency result in [2], in [4], in assay [5], in assay [6] and in assay [7] was “inactive” in each case.

With `O=C(OCCN1CCOCC1)C1(c2ccccc2)CCCCC1`, the compound was called inactive in [1] and in [3]. Moreover, the Potency result in assay [2], in [4], in [5], in assay [6] and in assay [7] was “inactive” each time.

Turning to `N[C@@H](Cc1cnc[nH]1)C(=O)O`, the call in assay [1] and in assay [3] was inactive. In addition, the Potency entry in assay [2], in [4], in assay [5], in assay [6] and in assay [7] was “inactive” throughout.

Consider `C/C(=C\c1ccc(C(=O)O)cc1)c1ccc2c(c1)C(C)(C)CCC2(C)C`, for which the result in assay [1] and in assay [3] was inactive. The Potency entry in [2], in assay [4], in assay [5], in [6] and in assay [7] was “inactive” each time.

Consider `Oc1ccc(Cn2cc[nH]c2=S)cc1`, for which the call in assay [1], in assay [11] and in [3] was inactive. For the same compound, the Potency result in [2], in [4], in assay [5], in assay [6] and in assay [7] was “inactive” each time.

On to `N=c1c[n+](N2CCOCC2)[n-]o1`, for which the compound was classed as inactive in assay [1] and in [3]. For the same compound, the Potency result in assay [2], in [4], in assay [5], in [6] and in assay [7] was “inactive” in each case.

Regarding `CN1CCN(c2nc3cc(C(F)(F)F)ccc3n3cccc23)CC1`, the result in [1], in assay [11] and in assay [3] was inactive. Further, the Potency entry in assay [2], in assay [4], in assay [5], in [6] and in assay [7] was “inactive” throughout.

For the compound `CN1CCc2cc(O)c(O)cc2C(c2ccccc2)C1` (configuration not stated), the Potency result in [2], in assay [4], in assay [5], in assay [6] and in assay [7] was “inactive” throughout. Moreover, the compound was called inactive in [3].

Consider `O=[N+]([O-])c1cccc2c(Br)[nH]nc12`, for which the compound was called inactive in assay [1] and in assay [3]. Moreover, the Potency entry in assay [2], in assay [4], in assay [5], in assay [6] and in assay [7] was “inactive” in each case.

With `NCCNS(=O)(=O)c1cccc2c(Cl)cccc12`, the result in assay [1], in [11] and in assay [3] was inactive. The Potency result in assay [2], in assay [4], in [5], in [6] and in assay [7] was “inactive” throughout.
